Compound activity: PubChem BioAssay, National Center for Advancing Translational Sciences (NCATS)
DT40 TDP1 CPT – DT40-hTDP1 cell growth loss with CPT. chicken DT40 Tdp1-/-;hTDP1 cells + 20 nM CPT, ATP luminescence, 48 h. 420,000 tested, 12% active. Potency, µM (series often up to 46.2 µM), most hits filed as inhibitors; note: nearly all actives have a fitted effect of over 55% in size
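Chicken DT40 Tdp1-/- cells complemented with human TDP1, 400 cells/well, exposed to compounds plus 20 nM camptothecin for at least 48 h at 37 C; viability read as ATP content by CellTiter-Glo luminescence.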
HT1080-NT tox – kills 2HG-producing HT-1080-NT fibrosarcoma cells; Potency, µM (highest dose often 46.1 µM), usual class: cytotoxic; 360,000 tested, 1.6% active; HT-1080-NT fibrosarcoma viability, CellTiter-Glo ATP luminescence, 48 h; AID 686970;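 note: NT is the 2HG producing partner of a matched IDH1 knockdown line; nearly all actives have a fitted effect of over 55% in size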
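Toxicity toward the 2HG-producing NT line was scored as %Activity, normalised to DMSO and no-cell wells, from CellTiter-Glo luminescence after 48 hours' treatment.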
HT1080 IDH1KD tx – kills HT-1080 cells with IDH1 knockdown. HT-1080 IDH1 knockdown viability, ATP luminescence, 48 h. Potency, µM (doses to about 46.1 µM), usual class: cytotoxic. 360,000 tested, 2% active. AID 686971
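Using the IDH1-knockdown HT-1080 line run in the same batch and compound series as the NT line, viability after 48 h at 37 °C was determined by CellTiter-Glo luminescence and expressed as % activity.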
DT40 TDP1 no CPT – qHTS for Inhibitors of human tyrosyl-DNA phosphodiesterase 1 (TDP1): qHTS in cells in absence of CPT; DT40 Tdp1-/- hTDP1 cells, no CPT, ATP luminescence, 48 h; Potency, µM (highest dose often 46.2 µM), hits mostly inhibitors; 420,000 tested, 15% active; AID 686978, 2013; note: nearly all actives have a fitted effect of over 55% in size
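Growth of hTDP1-complemented DT40 Tdp1-knockout cells is measured by ATP luminescence after at least 48 hr compound exposure at 37 °C, with DMSO substituting for the 20 nM CPT used in the parallel screen.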
TGFb inhibitor – TGF-b pathway inhibition. HepG2 CAGA-GFP TGF-b/SMAD3 reporter, GFP fluorescence, 18 h; TGF-beta stimulated, 500 pg/mL final. Potency, µM (series often up to 46.1 µM), hits mostly inhibitors. 410,000 tested, 1.2% active; note: nearly all actives have a fitted effect of over 65% in size
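Using HEPG2 CAGA-GFP reporter cells at 1000 cells/well, we pinned test compounds, stimulated with recombinant TGF-beta (500 pg/mL final) and measured total well GFP after 18 h.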
HepG2 viability – counter-screen for TGF-b inhibitors: cytotoxicity in HepG2 cells; HepG2 CAGA-GFP viability, ATP luminescence, 18 h; Potency, µM (series often up to 46.1 µM), most hits filed as cytotoxic; 410,000 tested, 0.76% active
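CellTiter-Glo luminescence gave cytotoxicity after 18 hours at 37 degrees C. The cells were HepG2 CAGA-GFP in 1% FBS DMEM, stimulated with 500 pg/mL TGF-beta after compound addition. %Activity was normalised to no-cell wells (complete cell-killing) and DMSO (no toxicity), and curves were fitted and classified.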
A number is an active result; n = inactive; u = inconclusive; x = no result shown. An excerpt weighted towards active compounds, which were near 17% of everything screened. Calls come from the whole dose curve; as a rule, active = well fitted curve in the direction sought with a large enough effect; inconclusive = small, poorly fitted or top-dose-only effect, or another doubt; inactive = no such curve, though single readings can be large; an effect the other way counts as inactive or inconclusive.

SMILES	DT40 TDP1 CPT	HT1080-NT tox	HT1080 IDH1KD tx	DT40 TDP1 no CPT	TGFb inhibitor	HepG2 viability
CC1=C(C(=O)N2CCOCC2)CC(CC(=O)NCc2cccc3ccccc23)C(=O)N1Cc1ccccc1 (configuration not stated)	u	n	n	u	n	n
COc1cc(/C=C/CNC[C@H]2O[C@@H](n3cc(C)c(=O)[nH]c3=O)C[C@@H]2O)ccc1O	n	n	n	u	n	n
O=C(CCc1ccccc1)NNC(=O)Nc1ccc(Cl)cc1	n	n	n	n	n	n
NC(=O)c1ccc(NC(=O)CNC(c2ccccc2)c2ccccc2)cc1	n	n	n	n	n	n
CC1CN(C(=O)N2CCC(C(=O)N3CCN(c4ccccc4)CC3)CC2)c2cc(Cl)ccc2O1 (configuration not stated)	13µM	x	x	13µM	u	n
O=C1CN(C(=O)c2cc3ccccc3oc2=O)C(c2ccc(F)cc2)c2cc(F)ccc2N1 (configuration not stated)	u	n	n	n	n	n
COCCn1c(=O)c(-c2ccccc2)nc2cnc(Oc3ccccc3)nc21	n	x	x	n	x	x
Cc1ccc(C)c(N2CCN(C(=O)c3ccc4[nH]c(C)c(C)c4c3)CC2)c1	12µM	x	x	12µM	n	n
O=C(C1=C(O)C(=O)N(Cc2ccco2)C1c1cccnc1)c1cc2ccccc2o1 (configuration not stated)	u	n	n	u	n	n
Cc1ccc(S(=O)(=O)N2CCCC2)cc1C(=O)Nc1ccc(-n2cnnn2)cc1	u	n	n	n	n	n
Cc1ccc(-c2nc3cc(C)c(Br)c(C)n3c2Cc2ccsc2)cc1	5.17µM	n	u	7.31µM	x	x
Clc1ccc(Nc2nc(-c3ccccc3)c3cc(Cl)ccc3n2)cc1	n	x	x	n	n	n
CCOC(=O)N1CCN(C(=O)c2cc(COc3cccc(C(F)(F)F)c3)on2)CC1	u	n	n	16µM	n	n
C#CCOCCOCCOCCNc1nc(N2CCN(C(=O)CCCCCCCCCCNC(=O)[C@H](CCC(=O)O)n3cc(CCCCCN)nn3)CC2)nc(N2CCN(C(=O)CCCCCCCCCCNC(=O)[C@@H]([C@H](C)O)n3cc(C)nn3)CC2)n1	n	n	n	n	n	n
Cc1ccc(F)c(NC(=O)c2ccc(Cn3cc(Cl)cn3)cc2)c1	n	n	u	n	n	n
CCOCCCNC(=O)C1CCN(c2nn3cc(-c4ccc(F)cc4)nc3s2)CC1	21µM	x	x	15µM	n	n
CCOc1cccc(-c2c(C(=O)N/N=C/c3cccs3)nnn2-c2nonc2N)c1	n	n	n	n	n	n
CCc1ccc(NC(=O)C2CCCN(c3nn4cc(-c5ccc(OC)cc5)nc4s3)C2)cc1 (configuration not stated)	u	x	x	13µM	n	n
CN(Cc1ccc(Cl)cc1Cl)C(=O)c1cccc(S(=O)(=O)NCc2ccccc2)c1	u	n	n	u	u	n
CC(C)(C)OC(=O)NCc1ccc(NC(=O)c2nc[nH]c2C(=O)Nc2cc(Br)ccc2F)cc1	10µM	n	n	13µM	n	n
C(=C\c1ccnc2ccccc12)/c1cccnc1	u	x	x	13µM	n	n
Cc1ccc(S(=O)(=O)c2cn(Cc3ccccc3F)c3cc4c(cc3c2=O)OCO4)cc1	5.8µM	x	x	u	n	n
CC(=O)Nc1ccccc1-c1nc2ccc(C(=O)N3CCN(c4ccccc4)CC3)cc2[nH]c1=O	n	n	n	n	n	n
Cc1ccc(S(=O)(=O)N2CCN(c3nc(-n4ccnc4)nc4ccccc34)CC2)cc1	n	n	n	n	x	x
COc1cc(Cl)ccc1OCc1cc(C(=O)N2CCN(C3CCCCC3)CC2)no1	u	n	n	23µM	n	n
Cc1ccc2nc3c(c(Nc4ccccc4)c2c1)CCC3	u	u	u	u	13µM	n
C=CCN1C(=O)C(CC(=O)NCC)SC1=Nc1ccccc1OC (configuration not stated)	n	n	n	n	n	n
